Screens deposited in PubChem BioAssay by National Center for Advancing Translational Sciences (NCATS).
Most compounds without a hit are left out; they make up all but 2.2% or so of the library.
ATXN viability: Viability Counterscreen for Primary qHTS for Inhibitors of ATXN expression; S2 cells (HEK-293 line with an ATXN2-luciferase reporter) viability, CellTiter-Fluor protease fluorescence, 24 h; Potency, µM (top dose mostly 56.7 µM), most hits filed as cytotoxic; 0.49% of 400,000 active; note: potency is the fitted concentration of half-maximal effect; nearly all actives have a fitted effect of over 40% in size
ATXN2 expr inh: Primary qHTS for Inhibitors of ATXN expression; HEK-293 ATXN2-luciferase reporter, luminescence, 24 h; Potency, µM (titrated, usually from 57 µM), without a hit: top-dose activity change, negative = inhibition, most hits filed as inhibitors; 0.72% of 360,000 active; note: potency is the fitted concentration of half-maximal effect; % is set by controls: 0 for no effect and ±100 for the full control effect; nearly all actives have a fitted effect of over 55% in size
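ATXN2-luciferase reporter cells (luciferase flanked by upstream and downstream ATXN2 gene portions) were treated 24 h at 37 °C with compounds at up to 57 uM. SteadyGlo luminescence gave expression; GF-AFC fluorescence gave viability.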
LDHA block: qHTS assay for inhibitors of human lactate dehydrogenase | AID 1347041, 2019 | activity change, % (values are at about 110 or 230 µM) | 0.15% of 480,000 active | purified LDHA, NADH/diaphorase-resazurin fluorescence; stronger effect = lower value; in the data active = activity change below about -30%; inconclusive = mostly about -25% to -30%;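 note: plate controls were DMSO wells for no effect and wells without enzyme for full effect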
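Enzyme activity of human lactate dehydrogenase 5 (2 nM; 0.06 mM NADH, 0.2 mM pyruvate, 5 min, RT) is measured via a resazurin/diaphorase fluorescence readout of residual NADH.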
TGFb inhibitor: qHTS for Inhibitors of TGF-b | AID 588855, 2011 | Potency, µM (doses to about 46.1 µM), for inactives: top-dose activity, negative = inhibition, usual class: inhibitors | HepG2 CAGA-GFP TGF-b/SMAD3 reporter, GFP fluorescence, 18 h; TGF-beta stimulated, 500 pg/mL final | 1.2% of 410,000 active; note: potency is the fitted concentration of half-maximal effect; % is set by controls: 0 for no effect and ±100 for the full control effect; nearly all actives have a fitted effect of over 65% in size
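Inhibition of TGF-beta-driven CAGA-GFP reporter expression in HEPG2 cells is measured by cellular GFP fluorescence after 18 h stimulation with 500 pg/mL recombinant TGF-beta in 1% FBS medium at 37 degrees C.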
HepG2 viability: qHTS for Inhibitors of TGF-b: Cytotox Counterscreen; HepG2 CAGA-GFP viability, ATP luminescence, 18 h; Potency, µM (highest dose often 46.1 µM), for the others: top-dose activity change, negative = cytotoxicity, usual class: cytotoxic; 0.76% of 410,000 active; note: potency is the fitted concentration of half-maximal effect
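HepG2 CAGA-GFP cells (1000/well, DMEM with 1% FBS) received compound, then TGF-beta at 500 pg/mL final, and were incubated 18 hours at 37 degrees C. Viability was read by CellTiter-Glo luminescence. Media-only wells were set as complete cell-killing and DMSO as no toxicity.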
mIDH1 inhibitor: qHTS for Inhibitors of mutant isocitrate dehydrogenase 1 (IDH1): qHTS; Isocitrate dehydrogenase [NADP] cytoplasmic (Homo sapiens), O75874; IDH1-R132H enzyme, NADPH consumption, diaphorase/resazurin fluorescence; Potency, µM (doses to about 76.6 µM), without a hit: at the top dose activity change, negative = inhibition, actives largely listed as inhibitors; 0.093% of 390,000 active; note: potency is the fitted concentration of half-maximal effect; % is set by controls: 0 for no effect and ±100 for the full control effect; nearly all actives have a fitted effect of over 65% in size
Target sequence (O75874 whole entry R132H, stated change not applied): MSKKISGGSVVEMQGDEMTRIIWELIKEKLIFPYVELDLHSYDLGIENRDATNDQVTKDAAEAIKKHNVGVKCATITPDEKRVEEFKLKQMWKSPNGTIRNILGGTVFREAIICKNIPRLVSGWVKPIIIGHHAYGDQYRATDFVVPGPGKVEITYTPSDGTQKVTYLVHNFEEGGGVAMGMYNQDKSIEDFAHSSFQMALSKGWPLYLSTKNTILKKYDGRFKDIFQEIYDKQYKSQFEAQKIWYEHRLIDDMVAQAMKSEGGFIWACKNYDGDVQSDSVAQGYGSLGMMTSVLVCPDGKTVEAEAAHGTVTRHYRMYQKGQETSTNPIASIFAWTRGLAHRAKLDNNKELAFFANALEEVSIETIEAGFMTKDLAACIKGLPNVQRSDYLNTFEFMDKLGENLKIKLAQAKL
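IDH1-R132H (0.5 ug/mL) preincubated 30 min with compound, then NADPH (0.016 mM) and alpha-KG (2 mM) added; 80 min at RT, pH 7.5. Remaining NADPH coupled via diaphorase/resazurin to fluorescence (540/590 nm); concentration-response curves normalized to no-enzyme control.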
Resorufin autofl: qHTS for Inhibitors of mutant isocitrate dehydrogenase 1 (IDH1): Cherrypicks Autofluorescence Interference | shares compounds with mIDH1 inhibitor | Resorufin detection reagent fluorescence interference, cell-free | inhibition of signal, % at 51.2 µM | 750 tested, under 10 active;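 note: 0% = wells with normal resorufin and full inhibition = wells lacking resorufin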
WT IDH1 inh: qHTS for Inhibitors of mutant isocitrate dehydrogenase 1 (IDH1): Cherrypicks in WT IDH1. shares compounds with mIDH1 inhibitor. AID 623995, 2012. 9% of 750 active. Potency, µM (titrated, usually from 115 µM), inactives show top-dose activity change, negative = inhibition, actives largely listed as inhibitors. WT IDH1 enzyme, NADPH diaphorase/resazurin fluorescence;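 note: potency is the fitted concentration of half-maximal effect; 0% = full WT IDH1 enzyme control and full inhibition = no enzyme wells; nearly all actives have a fitted effect of over 55% in size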
Target sequence (O75874 whole entry, looked up): as the sequence (O75874 whole entry R132H, stated change not applied) above, with H132R counted along it
mIDH1 confirm: qHTS for Inhibitors of mutant isocitrate dehydrogenase 1 (IDH1): Confirmation of Cherrypicks. IDH1 R132H enzyme, NADPH diaphorase/resazurin fluorescence. shares compounds with mIDH1 inhibitor. 83% of 750 active. Potency, µM (doses to about 76.6 µM), for inactives: at the highest dose activity change, negative = inhibition, usual class: inhibitors; note: potency is the fitted concentration of half-maximal effect; nearly all actives have a fitted effect of over 50% in size
* hit, by the source's call; i = inactive; ? = inconclusive; nt = no result given. Unless noted, calls come from the whole dose curve; as a rule, active = well fitted curve in the direction sought with a large enough effect; inconclusive = small, poorly fitted or top-dose-only effect, or another doubt; inactive = no such curve, though single readings can be large; an effect the other way counts as inactive or inconclusive.

SMILES | ATXN viability | ATXN2 expr inh | LDHA block | TGFb inhibitor | HepG2 viability | mIDH1 inhibitor | Resorufin autofl | WT IDH1 inh | mIDH1 confirm
Cc1oc2c(C)c3oc(=O)c(CCC(=O)O)c(C)c3cc2c1-c1ccccc1 | i | nt | -12.0 | 8.7% | -1.4% | 23.3µM* | -0.1 | 50.1µM* | 12.6µM*
CC1=CC(C)(C)N2C(=O)C3(C(C#N)=C(N)Oc4cc(O)ccc43)c3c(C)c(C)cc1c32 (configuration not stated) | 12.6µM* | ? | 4.2 | ? | -107.0% | 23.3µM* | 5.1 | 9.8% | 20µM*
CCOc1ccc(-n2c(=S)sc3c(=O)[nH]c(SCC(=O)NC(C)CC)nc32)cc1 (configuration not stated) | i | 1.0% | -2.0 | -1.4% | 9.4% | 36.9µM* | 0.0 | 8.91µM* | 31.6µM*
COc1ccc2c(C#CCCO)c(-c3ccc(S(C)(=O)=O)cc3)sc2c1 | i | -24.8% | 1.9 | -6.7% | -2.6% | -3.2% | nt | nt | nt
CCC(C)Sc1ccc([C@@H]2[C@@H]3C(=O)N(C)C(=O)[C@@H]3[C@]3(C(=O)OC)CCCCN23)cc1OC (some centres not stated) | i | -6.3% | 1.2 | 1.3% | -10.8% | 35.5µM* | -7.3 | 1.1% | 15.8µM*
Cc1cc(C(=O)N/N=C/c2cc(Br)ccc2OC(=O)c2ccccc2Cl)n[nH]1 | nt | ? | -2.8 | -21.6% | -21.2% | 1.2% | nt | nt | nt
Cc1ccc2nc(-c3ccc(NS(=O)(=O)c4c(C)n(C)c(=O)n(C)c4=O)cc3)sc2c1 | nt | nt | -8.4 | ? | -30.5% | -8.8% | nt | nt | nt
COC(=O)[C@H](Cc1ccccc1)NC(=O)C1(OC(C)=O)CC(OC(C)=O)C(OC(C)=O)C(OC(C)=O)C1 (some centres not stated) | i | 14.9% | -7.2 | 0.0% | -0.6% | 5.4% | nt | nt | nt
Cc1ccsc1C(=O)C1CCCN(Cc2cccn2-c2ccc(Cl)cn2)C1 (configuration not stated) | ? | nt | -11.9 | ? | -29.2% | 4.4% | nt | nt | nt
COC(=O)c1ccc(NC2(C#N)C(=O)Nc3ccccc32)cc1 (configuration not stated) | i | -5.1% | 1.2 | -7.9% | -3.3% | ? | -0.8 | 63.6% | 44.7µM*
CCN(CC)CCN1C(=O)C2C(C(=O)Nc3cccc(C)c3)C3C=CC2(O3)C1C(=O)NC1CCCC(C)C1C (configuration not stated) | ? | -7.8% | -4.8 | -1.2% | -31.5% | -8.5% | nt | nt | nt
O=P(CCCCCCCCCP(=O)(c1ccccc1)c1ccccc1)(c1ccccc1)c1ccccc1 | 22.4µM* | 25.1µM* | -2.3 | ? | -98.5% | 32.9µM* | -9.0 | 1.3% | 22.4µM*
Cc1cccc(N(C(=O)c2snc(C(N)=O)c2N)C(C(=O)NC2CCCC2)c2ccco2)c1 (configuration not stated) | i | 12.5% | -4.1 | 1.3% | 8.4% | ? | -10.6 | -1.0% | 35.5µM*
CCOc1ccc(-n2cc(-c3ccccc3)c3c(NC4CCCC4)ncnc32)cc1 | nt | nt | -5.4 | ? | -19.5% | ? | -4.2 | -2.2% | 10µM*
CCn1cc([N+](=O)[O-])c(C(=O)N2CCCC2)n1 | i | 2.4% | -2.6 | -28.4% | 3.1% | 2.5% | nt | nt | nt
Cc1ccc(C(=O)N2CCc3ccccc32)o1 | i | 32.9% | -6.7 | 1.7% | -11.5% | ? | 0.2 | 0.1% | 2.7%
O=C(O)C1CCN(Cc2cnn(-c3ccccc3)c2-n2cccc2)CC1 | i | 3.0% | -7.9 | 12.9% | -5.2% | 1.4% | nt | nt | nt
CCOc1cccc(NC(=O)CSc2ncc(-c3ccccc3)[nH]2)c1 | i | 7.6% | 4.1 | -12.2% | -23.2% | 0.3% | nt | nt | nt
C[C@H]1CN([C@@H](C)CO)C(=O)c2cccc(NS(=O)(=O)c3ccc(Cl)cc3)c2O[C@@H]1CN(C)CC1CCCCC1 | ? | 5.2% | -2.5 | -4.3% | -7.8% | 44.7µM* | -4.3 | 3.7% | 31.6µM*
Cc1ccc(S(=O)(=O)N=Nc2c(O)[nH]c3ccccc23)cc1C | i | -18.8% | -36.1* | 5.0% | 13.1% | 46.5µM* | 1.2 | 217.4% | 44.7µM*
CC(C)CC(N)c1csc(NC(=O)Nc2ccccc2C(C)C)n1 (configuration not stated) | ? | ? | -13.5 | ? | -98.2% | nt | nt | nt | nt
CCOC(=O)c1c(NC(N)=O)sc(C)c1C | i | 6.8% | -0.3 | -1.5% | 1.9% | 5.9% | nt | nt | nt
Cc1cc(C)c(NC(=O)c2cc(S(=O)(=O)NCCC3=CCCCC3)ccc2F)c(C)c1 | i | -6.2% | -10.2 | -14.8% | -31.6% | -16.3% | nt | nt | nt
COC(=O)c1sccc1S(=O)(=O)N(CC(=O)Nc1ccc(C)cc1)c1ccccc1 | i | 15.9% | -0.2 | -24.0% | -9.9% | 11.7% | nt | nt | nt
COc1cc2c(-c3ccc(O)cc3)nc3c(c(C)nn3-c3ccccc3)c2cc1OC | ? | -32.8% | 2.6 | -26.1% | -4.0% | ? | 2.3 | 7.2% | 11.2µM*
COc1ccc(CNC(=O)c2ccc3nc(CCc4ccccc4)oc3c2)cc1 | i | 7.4% | 0.8 | ? | -10.6% | 1.6% | nt | nt | nt
